{
  "source": "the supplement of paper PMC8728848",
  "binders": {"B1": {"name": "B725 (Bifidobacterium sp) (protein)", "chain": "MNNTTRAVIATAAIGALLIPLAGCGNTTTSSGKTELTVWSWDASIDRAAKSFMKANPDITVKVSNVGSTEETYTALNNAAQAGSGLPDVTLIEYLAIPQFVHSDTLMDLSKVYNTAKLKDTFTPGTWNSVNINGGLYAMPADSGPMAYFYDKDVFDKAGISEPPTTWDEFYEDAKKIRATGSYITSDSGDAGLFNAMMWAMGGHAYKLNDDKLTINIAKDKGAQRFMDLWQKMRDEDLIDVHTKTWTDDWMKSLGDGSIASLISGAWMANNLLQGVPQATGKFRVALLPTIDGTPINGEYGGSGLAITKKIPDGKLDAAKKFVEYVTTNDEGIDARVSNGSFPATTKTLNQKDFLAKTTLRNTDGSDNEFFGGQKYNEIFSQAAKDVTGKWEFLPFEPYARSVYNDNMGSFFAGKTSFRTAADNWQKALKDYAKDQGFTVQ"}},
  "assay_in_all_cases": "glycan array binding signal (z-score within array); higher = stronger binding",
  "details_in_all_cases": "glycan notation: IUPAC condensed, linker removed",
  "key": {"[1]": {"biological_target": "Gal(b1-4)GlcNAc(b1-3)Gal(b1-4)GlcNAc(b1-3)Gal(b1-4)GlcNAc(b1-3)Gal(b1-4)GlcNAc(b1-2)[Gal(b1-4)GlcNAc(b1-3)Gal(b1-4)GlcNAc(b1-3)Gal(b1-4)GlcNAc(b1-3)Gal(b1-4)GlcNAc(b1-6)]Man(a1-6)[Gal(b1-4)GlcNAc(b1-3)Gal(b1-4)GlcNAc(b1-3)Gal(b1-4)GlcNAc(b1-3)Gal(b1-4)GlcNAc(b1-2)Man(a1-3)]Man(b1-4)GlcNAc(b1-4)[Fuc(a1-6)]GlcNAc", "method_in_brief": "(§1)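 The Consortium for Functional Glycomics database supplied 3228 glycan arrays, of which those lacking an available protein sequence were dropped. The binding signal, a within-array Z-score, was averaged across arrays of the same protein sequence and across linkers. Negative scores can be read as non-binding.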"}, "[2]": {"biological_target": "Gal(b1-4)GlcNAc(b1-3)Gal(b1-4)GlcNAc(b1-3)Gal(b1-4)GlcNAc(b1-3)Gal(b1-4)GlcNAc(b1-3)Gal(b1-4)GlcNAc(b1-2)Man(a1-3)[Gal(b1-4)GlcNAc(b1-3)Gal(b1-4)GlcNAc(b1-3)Gal(b1-4)GlcNAc(b1-3)Gal(b1-4)GlcNAc(b1-3)Gal(b1-4)GlcNAc(b1-2)Man(a1-6)]Man(b1-4)GlcNAc(b1-4)[Fuc(a1-6)]GlcNAc", "method_in_brief": "as §1"}, "[3]": {"biological_target": "Gal(b1-4)GlcNAc(b1-3)Gal(b1-4)GlcNAc(b1-3)Gal(b1-4)GlcNAc(b1-3)Gal(b1-4)GlcNAc(b1-3)Gal(b1-4)GlcNAc(b1-2)[Gal(b1-4)GlcNAc(b1-3)Gal(b1-4)GlcNAc(b1-3)Gal(b1-4)GlcNAc(b1-3)Gal(b1-4)GlcNAc(b1-3)Gal(b1-4)GlcNAc(b1-6)]Man(a1-6)[Gal(b1-4)GlcNAc(b1-3)Gal(b1-4)GlcNAc(b1-3)Gal(b1-4)GlcNAc(b1-3)Gal(b1-4)GlcNAc(b1-3)Gal(b1-4)GlcNAc(b1-2)Man(a1-3)]Man(b1-4)GlcNAc(b1-4)[Fuc(a1-6)]GlcNAc", "method_in_brief": "as §1"}, "[4]": {"biological_target": "Gal(b1-4)GlcNAc(b1-3)Gal(b1-4)GlcNAc(b1-3)Gal(b1-4)GlcNAc(b1-3)Gal(b1-4)GlcNAc(b1-3)Gal(b1-4)GlcNAc(b1-3)Gal(b1-4)GlcNAc(b1-2)Man(a1-3)[Gal(b1-4)GlcNAc(b1-3)Gal(b1-4)GlcNAc(b1-3)Gal(b1-4)GlcNAc(b1-3)Gal(b1-4)GlcNAc(b1-3)Gal(b1-4)GlcNAc(b1-3)Gal(b1-4)GlcNAc(b1-2)Man(a1-6)]Man(b1-4)GlcNAc(b1-4)GlcNAc", "method_in_brief": "as §1"}, "[5]": {"biological_target": "Gal(b1-4)GlcNAc(b1-3)GalNAc", "method_in_brief": "as §1"}, "[6]": {"biological_target": "Gal6S(b1-3)GlcNAc", "method_in_brief": "as §1"}, "[7]": {"biological_target": "GalNAc(a1-3)GalNAc(b1-3)Gal(a1-4)Gal(b1-4)Glc", "method_in_brief": "as §1"}, "[8]": {"biological_target": "Glc(b1-6)Glc", "method_in_brief": "as §1"}, "[9]": {"biological_target": "GlcNAc(b1-3)Fuc", "method_in_brief": "as §1"}, "[10]": {"biological_target": "GlcNAc(b1-3)Gal(b1-4)GlcNAc(b1-2)Man(a1-3)[GlcNAc(b1-3)Gal(b1-4)GlcNAc(b1-2)Man(a1-6)]Man(b1-4)GlcNAc(b1-4)[Fuc(a1-6)]GlcNAc", "method_in_brief": "as §1"}, "[11]": {"biological_target": "GlcNAc(b1-3)Gal(b1-4)GlcNAc(b1-3)Gal(b1-4)GlcNAc(b1-2)Man(a1-3)[GlcNAc(b1-3)Gal(b1-4)GlcNAc(b1-3)Gal(b1-4)GlcNAc(b1-2)Man(a1-6)]Man(b1-4)GlcNAc(b1-4)[Fuc(a1-6)]GlcNAc", "method_in_brief": "as §1"}, "[12]": {"biological_target": "GlcNAc(b1-3)Gal(b1-4)GlcNAc(b1-3)Gal(b1-4)GlcNAc(b1-2)[GlcNAc(b1-3)Gal(b1-4)GlcNAc(b1-3)Gal(b1-4)GlcNAc(b1-6)]Man(a1-6)[GlcNAc(b1-3)Gal(b1-4)GlcNAc(b1-3)Gal(b1-4)GlcNAc(b1-2)Man(a1-3)]Man(b1-4)GlcNAc(b1-4)[Fuc(a1-6)]GlcNAc", "method_in_brief": "as §1"}, "[13]": {"biological_target": "GlcNAc(b1-3)Gal(b1-4)GlcNAc(b1-3)Gal(b1-4)GlcNAc(b1-3)Gal(b1-4)GlcNAc(b1-3)Gal(b1-4)GlcNAc(b1-2)Man(a1-3)[GlcNAc(b1-3)Gal(b1-4)GlcNAc(b1-3)Gal(b1-4)GlcNAc(b1-3)Gal(b1-4)GlcNAc(b1-3)Gal(b1-4)GlcNAc(b1-2)Man(a1-6)]Man(b1-4)GlcNAc(b1-4)[Fuc(a1-6)]GlcNAc", "method_in_brief": "as §1"}, "[14]": {"biological_target": "GlcNAc(b1-3)Man", "method_in_brief": "as §1"}, "[15]": {"biological_target": "Neu5Ac(a2-3)Gal(b1-3)GalNAc(b1-3)Gal(a1-4)Gal(b1-4)Glc", "method_in_brief": "as §1"}, "[16]": {"biological_target": "Neu5Ac(a2-3)Gal(b1-4)Glc", "method_in_brief": "as §1"}, "[17]": {"biological_target": "Neu5Ac(a2-3)Gal(b1-4)GlcNAc(b1-2)Man", "method_in_brief": "as §1"}, "[18]": {"biological_target": "Neu5Ac(a2-3)Gal(b1-4)GlcNAc(b1-3)Gal(b1-4)GlcNAc(b1-3)Gal(b1-4)GlcNAc(b1-2)Man(a1-3)[Neu5Ac(a2-3)Gal(b1-4)GlcNAc(b1-3)Gal(b1-4)GlcNAc(b1-3)Gal(b1-4)GlcNAc(b1-2)Man(a1-6)]GalNAc", "method_in_brief": "as §1"}, "[19]": {"biological_target": "Neu5Ac(a2-6)Gal", "method_in_brief": "as §1"}, "[20]": {"biological_target": "Neu5Ac(a2-6)Gal(b1-3)GlcNAc(b1-3)[Gal(b1-4)GlcNAc(b1-6)]Gal(b1-4)Glc", "method_in_brief": "as §1"}, "[21]": {"biological_target": "Neu5Ac(a2-6)Gal(b1-4)GlcNAc(b1-2)Man(a1-3)[GlcNAc(b1-4)][Neu5Ac(a2-6)Gal(b1-4)GlcNAc(b1-2)Man(a1-6)]Man(b1-4)GlcNAc(b1-4)GlcNAc", "method_in_brief": "as §1"}, "[22]": {"biological_target": "Neu5Ac(a2-6)Gal(b1-4)GlcNAc(b1-2)Man(a1-3)[Neu5Ac(a2-6)Gal(b1-4)GlcNAc(b1-2)Man(a1-6)]Man(b1-4)GlcNAc(b1-4)[Fuc(a1-6)]GlcNAc", "method_in_brief": "as §1"}, "[23]": {"biological_target": "Neu5Ac(a2-6)Gal(b1-4)GlcNAc(b1-2)[Neu5Ac(a2-6)Gal(b1-4)GlcNAc(b1-4)]Man(a1-3)[GlcNAc(b1-4)][Neu5Ac(a2-6)Gal(b1-4)GlcNAc(b1-4)Man(a1-6)]Man(b1-4)GlcNAc(b1-4)GlcNAc", "method_in_brief": "as §1"}, "[24]": {"biological_target": "Neu5Ac(a2-6)Gal(b1-4)GlcNAc(b1-3)Gal(b1-4)GlcNAc(b1-3)GalNAc", "method_in_brief": "as §1"}, "[25]": {"biological_target": "Neu5Ac(a2-8)Neu5Ac", "method_in_brief": "as §1"}, "[26]": {"biological_target": "Neu5Ac(a2-8)Neu5Ac(a2-3)Gal(b1-3)GalNAc(b1-4)[Neu5Ac(a2-8)Neu5Ac(a2-3)]Gal(b1-4)Glc", "method_in_brief": "as §1"}, "[27]": {"biological_target": "Neu5Gc(a2-8)Neu5Gc(a2-3)Gal(b1-4)GlcNAc(b1-3)Gal(b1-4)GlcNAc", "method_in_brief": "as §1"}},
  "note": "The entries come from a sample that favours the strongest signals as a whole.",
  "data": [
    {"binder": "B1", "values": [
      {"measurement": "glycan array binding signal (z-score)", "setting": "[1]", "result": 6.73},
      {"measurement": "glycan array binding signal (z-score)", "setting": "[2]", "result": 4},
      {"measurement": "glycan array binding signal (z-score)", "setting": "[3]", "result": 5.49},
      {"measurement": "glycan array binding signal (z-score)", "setting": "[4]", "result": 8.21},
      {"measurement": "glycan array binding signal (z-score)", "setting": "[5]", "result": 0.358},
      {"measurement": "glycan array binding signal (z-score)", "setting": "[6]", "result": -0.217},
      {"measurement": "glycan array binding signal (z-score)", "setting": "[7]", "result": -0.209},
      {"measurement": "glycan array binding signal (z-score)", "setting": "[8]", "result": -0.219},
      {"measurement": "glycan array binding signal (z-score)", "setting": "[9]", "result": -0.207},
      {"measurement": "glycan array binding signal (z-score)", "setting": "[10]", "result": -0.131},
      {"measurement": "glycan array binding signal (z-score)", "setting": "[11]", "result": -0.216},
      {"measurement": "glycan array binding signal (z-score)", "setting": "[12]", "result": -0.203},
      {"measurement": "glycan array binding signal (z-score)", "setting": "[13]", "result": 0.138},
      {"measurement": "glycan array binding signal (z-score)", "setting": "[14]", "result": -0.204},
      {"measurement": "glycan array binding signal (z-score)", "setting": "[15]", "result": -0.221},
      {"measurement": "glycan array binding signal (z-score)", "setting": "[16]", "result": -0.228},
      {"measurement": "glycan array binding signal (z-score)", "setting": "[17]", "result": -0.207},
      {"measurement": "glycan array binding signal (z-score)", "setting": "[18]", "result": -0.042},
      {"measurement": "glycan array binding signal (z-score)", "setting": "[19]", "result": -0.222},
      {"measurement": "glycan array binding signal (z-score)", "setting": "[20]", "result": -0.205},
      {"measurement": "glycan array binding signal (z-score)", "setting": "[21]", "result": -0.227},
      {"measurement": "glycan array binding signal (z-score)", "setting": "[22]", "result": -0.217},
      {"measurement": "glycan array binding signal (z-score)", "setting": "[23]", "result": -0.212},
      {"measurement": "glycan array binding signal (z-score)", "setting": "[24]", "result": -0.214},
      {"measurement": "glycan array binding signal (z-score)", "setting": "[25]", "result": -0.215},
      {"measurement": "glycan array binding signal (z-score)", "setting": "[26]", "result": -0.2},
      {"measurement": "glycan array binding signal (z-score)", "setting": "[27]", "result": -0.198}
    ]}
  ]
}
